Laboratory results published in PubChem BioAssay AID540332 (The Scripps Research Institute Molecular Screening Center, 2011).
Unmarked numbers belong to inactive results. How the calls were made is not given here.

System: Imidazoline I2
Experiment: selectivity profile across receptors and CYP450s – biochemical, Ricerca HitProfilingScreen, CYP450, set 2, selectivity assay for S1P4 agonist project, profiling panel (AID 540332)
Conditions: Central; at 30 µM; stronger effect = higher value

Question: How did the inhibition turn out when `COCCN=C1S/C(=C\c2cc(C)n(-c3ccc(F)cc3F)c2C)C(=O)N1C` was run?
Answer: Its inhibition is 2%.
